# Bioassay records as filed in PubChem BioAssay.
# GCN5L2 inh = qHTS Assay for Inhibitors of GCN5L2. Histone acetyltransferase KAT2A (Homo sapiens), Q92830. GCN5L2 HAT assay, ThioGlo1 CoA-SH fluorescence. Potency, µM (series often up to 58.9 µM), without a hit: at the highest dose activity change, negative = inhibition, actives largely listed as inhibitors. 0.21% of 390,000 active. AID 504327, 2011; further: potency means the concentration at half of the fitted maximal effect; on the % scale 0 is the no-effect control and ±100 the full control effect
#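 Compounds, pin-transferred from DMSO stocks, meet 20nM GCN5L2 for 15 min before the reaction begins with H3(1-25) peptide (75uM) and acetyl-CoA (70uM). Thiol-reactive ThioGlo1 reports CoA release over 20 min at room temperature.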
# PI5P4K alpha inh = qHTS for Inhibitors of phosphatidylinositol 5-phosphate 4-kinase (PI5P4K); Phosphatidylinositol 5-phosphate 4-kinase type-2 alpha (Homo sapiens), P48426; PI5P4Kalpha enzyme, ADP-Glo luminescence, 60 min; active compounds read low; max response, %; 1.2% of 330,000 active; AID 652105, 2013; active means max response of -50% or lower; inconclusive means between -30% and -50%; inactive means -30% or higher; further: value at the top dose of about 77 µM; on the % scale 0 is the no-effect control and ±100 the full control effect
#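 Enzyme plus substrate dispensed, test compounds pinned in, then ATP (5 microM final) added. After 60 min at RT, ADP-Glo reagent 1 for 45 min and reagent 2 for 30 min preceded luminescence imaging.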
# BAZ2B inh = qHTS Assay for Inhibitors of BAZ2B. Bromodomain adjacent to zinc finger domain protein 2B (Homo sapiens), Q9UIF8. Potency, µM (highest dose often 114 µM), for inactives: at the highest dose activity change, negative = inhibition, most hits filed as inhibitors. 4.4% of 360,000 active. AlphaScreen BAZ2B-H3K14Ac peptide displacement; further: potency means the concentration at half of the fitted maximal effect; on the % scale 0 is the no-effect control and ±100 the full control effect; nearly all actives have a fitted effect of over 60% in size
#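 AlphaScreen displacement of biotin-H3(5-23)K14Ac peptide (50 nM final) from BAZ2B (50 nM final) in PBS pH 7.4, 0.01% Tween-20; complex preformed 30 min RT, then compounds (top 110 uM) 30 min RT, beads 20 min dark.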
# JMJD2A Tudor = qHTS Assay for Inhibitors of JMJD2A-Tudor Domain; AlphaScreen JMJD2A-Tudor / H3K4me3 peptide binding; 4.4% of 390,000 active; Lysine-specific demethylase 4A (Homo sapiens), O75164; Potency, µM (doses to about 114 µM), without a hit: top-dose activity change, negative = inhibition, hits mostly inhibitors; further: potency means the concentration at half of the fitted maximal effect; on the % scale 0 is the no-effect control and ±100 the full control effect; nearly all actives have a fitted effect of over 50% in size
# PLK1 PBD block = qHTS for Inhibitors of PLK1-PDB (polo-like kinase 1 - polo-box domain): Primary Screen. Serine/threonine-protein kinase PLK1 (Homo sapiens), P53350. Plk1 PBD binding of FITC phosphopeptide, fluorescence polarization. Potency, µM, for the others: max response, negative = inhibition, actives largely listed as inhibitors. 2.8% of 360,000 active. AID 720504, 2013; further: potency means the concentration at half of the fitted maximal effect; series mostly up to about 57 µM; on the % scale 0 is the no-effect control and ±100 the full control effect; nearly all actives have a fitted effect of over 65% in size
# HP1b binding inh = HTS for Inhibitors of HP1-beta Chromodomain Interactions with Methylated Histone Tails. AID 540317, 2011. AlphaScreen HP1-beta / biotin-H3K9me3 peptide binding. Potency, µM (top dose mostly 114 µM), inactives show at the top dose activity change, negative = inhibition, most hits filed as inhibitors. Chromobox protein homolog 1 (Homo sapiens), P83916. 0.56% of 390,000 active; further: potency means the concentration at half of the fitted maximal effect; nearly all actives have a fitted effect of over 70% in size
#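 AlphaScreen: HP1-beta (50 nM) preformed 30 min with biotin-H3(1-18)K9me3 peptide (50 nM) in PBS pH 7.4, 0.01% Tween-20. Compound added for 30 min at RT, then streptavidin donor/nickel chelate acceptor beads (10 ug/mL) for 30 min.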
# Starred values were filed as active, the others as inactive; ? = inconclusive; . = no result given; [ ] = another dose, or the depositor's remark. This is a sample that favours compounds with a hit; in the whole collection about 7% have one here. Unless noted, the call rests on the fitted dose curve; in most records, active means well fitted curve in the direction sought with a large enough effect; inconclusive means small, poorly fitted or top-dose-only effect, or another doubt; inactive means no such curve, though single readings can be large; an effect the other way counts as inactive or inconclusive.
SMILES,GCN5L2 inh,PI5P4K alpha inh,BAZ2B inh,JMJD2A Tudor,PLK1 PBD block,HP1b binding inh
O=C(NCCCn1ccnc1)/C(=C/c1ccco1)NC(=O)c1cccs1,-8.0%,-3.4,79.4µM*,-8.3%[11.4 µM],-9.7%,30.1%
COc1ccc2[nH]c3c(c2c1)CCN1C(=O)N([C@@H](C)C(=O)NCc2ccccc2)C(=O)[C@]31C,-2.3%,-1.3,3.6%[57.1 µM],-28.6%,-10.3%,11.4%
CCOC(=O)C(Sc1cc(-c2ccccc2)nc2ncnn12)C(C)=O (configuration not stated),-1.0%,-7.6,-15.5%,-14.6%,5.6%,36.5%
Cc1ccccc1C(=O)c1cccn1CC(=O)NCc1ccccc1Cl,-11.2%,-2.6,-18.3%,-15.2%,-11.6%,17.8%
CCc1cc2c(s1)c1cnn(Cc3ccccc3F)c(=O)c1n2C,.,.,.,15.8%,.,.
COc1ccc2[nH]c3c(c2c1)CCN1C(=O)N([C@@H](C)C(=O)NCc2ccco2)C(=O)[C@]31C,-18.6%,6.9,50.1µM*,-25.9%,3.4%,11.6%
CC(C)C(c1nnnn1Cc1cccs1)N1CCN(C(=O)c2ccco2)CC1 (configuration not stated),-4.4%,-14.0,-8.4%,?,18.9µM*,-16.1%
CC(=O)c1cccc(NC(=O)N2CCCC2C(=O)Nc2ccc3c(c2)OCO3)c1 (configuration not stated),14.3%,1.5,-23.3%,-20.3%,29.9µM*,2.1%
COc1ccc(Cc2c(N)nc(N)nc2N)cc1,-13.5%,5.9,-28.9%,6.2%,-13.7%,21.5%
COc1ccc(Br)cc1CNC(=O)CCc1cn(Cc2ccc(C)cc2)c2ccccc12,-3.1%,.,-17.5%,-2.2%,.,37.1%
COCCNC(=O)CCc1nnc2ccc(N3CCC(C)CC3)nn12,1.0%,-9.8,-11.3%,-10.7%,-3.1%,27.8%
O=C(C1CCN(c2ncnc3c2nc2n3CCCCC2)CC1)N1CCN(c2cccc(Cl)c2)CC1,-13.5%,17.2,31.6µM*,?,-1.8%,37.5%
CCCN(CCC)C(=S)NC(=O)c1ccc(-c2ccccc2)cc1,-7.5%,.,?,50.1µM*,-4.6%,15.9%
O=C(NC(=S)NNC(=O)c1ccccc1[N+](=O)[O-])c1ccccc1,?,?,-3.0%,28.2µM*,?,?
CC(C)n1cnc(S(=O)(=O)N2CCCC(C(=O)NCc3ccccc3Cl)C2)c1 (configuration not stated),17.8%,.,-10.7%,-13.2%,.,31.7%
CC1=NC(=O)C(N=Nc2cccc(C(=O)O)c2)N1c1ccccc1 (configuration not stated),-21.0%,.,50.1µM*,?,-5.3%,-35.8%
O=C(CCCN1C(=O)/C(=C/c2ccc(F)cc2)SC1=S)NCCCn1ccnc1,-25.3%,-2.0,22.4µM*,?,-12.8%,?
CN(C)c1ccc(CNC(=O)CCc2ccc(S(=O)(=O)N3CCCCCC3)cc2)cc1,-9.5%,-1.6,44.7µM*,50.1µM*,-8.5%,-21.8%
O=[N+]([O-])c1ccccc1Oc1ccc(Cl)c2cccnc12,-15.8%,-5.0,-34.1%,-16.8%,-3.0%,7.9%
CC(C)c1nnc(NC(=O)c2cnccn2)s1,-3.4%,.,39.8µM*,1.12µM*,-7.9%,9.1%
OCc1ccnc2c(O)cccc12,-0.3%,-20.4,1.41µM*,12.6µM*,1.6%,-4.1%
CCc1nn2c(=O)cc(COc3ccc(/C=C4\C(=N)N5N=C(C)SC5=NC4=O)cc3)nc2s1,?,-72.3*,50.1µM*,56.2µM*,?,15.2%
CCN(CC)c1ccc(NS(=O)(=O)c2ccc(OC)cc2)cc1,-5.4%,1.2,39.8µM*,-3.5%,-1.7%,25.4%
Cc1cc(-n2c(C)cc(C(=O)CSc3[nH]c(=O)cc(C(F)(F)F)c3C#N)c2C)no1,1.1%,-4.5,-27.4%,-19.8%,-26.7%,-3.3%
O=c1c2c3c(sc2n2cnnc2n1-c1ccccc1)N(Cc1ccccc1)CCC3,2.8%,-20.5,-32.8%,?,29.9µM*,5.2%
SMILES,GCN5L2 inh,PI5P4K alpha inh,BAZ2B inh,JMJD2A Tudor,PLK1 PBD block,HP1b binding inh
Cc1ccc(C)c(-n2nnnc2SCC(=O)NNC(=O)c2ccco2)c1,1.2%,-0.3,4.8%,-11.6%,-10.7%,37.4%
COc1cc(-c2nc(Cc3c(F)cccc3Cl)no2)cc(OC)c1OC,-11.8%,.,50.1µM*,-10.3%,-3.8%,61.0%
Cc1ccc(/C=C2\SC(=S)N(C3CCS(=O)(=O)C3)C2=O)o1 (configuration not stated),-13.1%,-53.5*,39.8µM*,?,18.9µM*,-35.8%
O=C(CSc1ncn[nH]1)c1ccc2c(c1)OCO2,-11.9%,.,11.1%,31.6µM*,-15.7%,25.5%
Cc1ccc(C)c(/C(O)=C2\C(=O)C(=O)N(CCCn3ccnc3)C2c2cccnc2)c1 (configuration not stated),-1.6%,5.6,79.4µM*,56.2µM*,-2.9%,20.6%
Cc1ccc(NC(=O)COc2coc(CN3CCc4ccccc43)cc2=O)cc1Cl,-29.1%,-17.5,50.1µM*,44.7µM*,-16.4%,-34.6%
COCCNc1nc(NCc2ccccc2OC)c2sccc2n1,.,1.6,.,.,-5.0%,.
COc1cc(C2C3=C(Nc4nc(N)[nH]c(=O)c42)c2ccccc2C3=O)ccc1O (configuration not stated),8.2%,-71.1*,?,?,-7.4%,-9.0%
CCN1CCN(c2oc(-c3ccccc3)nc2S(=O)(=O)c2ccc(C)cc2)CC1,-10.6%,3.2,50.1µM*,?,-6.0%,-20.2%
C=CCn1c(-c2cccc(S(=O)(=O)N(CC)CC)c2)n[nH]c1=S,-9.5%,?,.,12.6µM*,-10.9%,13.0%
O=C(COc1ccccc1Cl)Nc1ccccc1C(=O)Nc1cccc(C(=O)O)c1,2.4%,-2.5,-16.5%,-21.5%,1.5%,8.9%
CCN1/C(=C\C=C2\C(=O)N(C)C(=S)N2C)Sc2ccccc21,-2.0%,6.1,.,-29.3%[11.4 µM],-17.5%,?
